# CendR NRP1 mod – modulators of CendR peptide binding to human neuropilin-1. O14786. FAM-RPARPAR peptide binding to NRP-1, fluorescence polarization. inhibition, % at 25 µM. hit rate 0.85% among 360,000. AID 602438;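 active = inhibition or corrected inhibition above about 18%, plus a signal ratio from 0.5 to 1.5, limit read from the data, passing the limit was not always enough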
# Yeast superoxide – caloric restriction mimetics inhibiting age-related superoxide in yeast; S. cerevisiae aged cells, superoxide DHE fluorescence; stronger effect = lower value; superoxide response (% of plate mean), % at 10 µM; hit rate 0.18% among 330,000; AID 2690;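 active = superoxide response under a set limit, about three screen SD below normal, cut at about 65% in these data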;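 note: yeast aged for seven days with compound at 30 °C before DHE staining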
# A3G deaminase – blocks human APOBEC3G single-stranded DNA deamination; Q9HC16; recombinant A3G, ssDNA deamination FAM/TAMRA fluorescence; inhibition, % at 20 µM; hit rate 0.28% among 330,000; AID 493012;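 active = inhibition of at least 40% at 20 µM, with no more than 30% in the related APOBEC3A deaminase screen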
# PfM18AAP inh – blocks P. falciparum M18 aspartyl aminopeptidase; AID 1822; inhibition, % at 7.35 µM; hit rate 1.2% among 290,000; recombinant PfM18AAP, H-Glu-NHMec fluorogenic cleavage;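 active = inhibition above the campaign mean inhibition over all tested compounds plus 3 SD, cut at about 28% in these data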
# ALR inh – human ALR oxidase inhibition via reduced H2O2 | P55789 | purified ALR, DTT oxidation, H2O2 HRP-luminol luminescence | inhibition, % (test concentration not listed) | hit rate 3.8% among 290,000;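 active = mean replicate inhibition above about 79%, with every replicate also reaching it, limit read from the data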
# Target sequence (P55789 whole entry, looked up): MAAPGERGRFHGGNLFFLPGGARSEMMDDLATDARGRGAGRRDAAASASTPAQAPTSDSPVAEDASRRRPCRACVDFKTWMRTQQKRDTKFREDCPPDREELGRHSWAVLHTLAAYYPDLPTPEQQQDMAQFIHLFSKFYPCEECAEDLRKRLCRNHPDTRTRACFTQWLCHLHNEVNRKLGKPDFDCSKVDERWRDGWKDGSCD
# APOBEC3A inh – blocks human APOBEC3A ssDNA deamination | inhibition, % at 20 µM | AID 493011 | hit rate 0.41% among 330,000 | P31941 | recombinant A3A, FAM/TAMRA ssDNA deamination fluorescence;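 active = at least 40% inhibition at 20 µM here, with at most 30% in a related deaminase screen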
# Target sequence (P31941 whole entry, looked up): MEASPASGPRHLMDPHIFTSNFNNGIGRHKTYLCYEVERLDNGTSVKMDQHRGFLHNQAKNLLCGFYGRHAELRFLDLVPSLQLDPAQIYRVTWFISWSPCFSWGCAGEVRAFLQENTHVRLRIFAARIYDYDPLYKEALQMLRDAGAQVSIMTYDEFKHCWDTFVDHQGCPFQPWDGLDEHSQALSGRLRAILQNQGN
# A number is an active result; i = inactive; nt = no result shown. A selection: hits, their analogues and other compounds. The true share with any hit is near 5.2%.
SMILES,CendR NRP1 mod,Yeast superoxide,A3G deaminase,PfM18AAP inh,ALR inh,APOBEC3A inh
C/C(=N\NC(=O)c1ccc(N/N=C(\C)c2ccncc2)cc1)c1ccncc1,i,i,i,i,98,i
O=C(CNc1ccccc1)NNC1=NCCC1,i,i,i,i,i,i
Cc1ccccc1NC(=S)N1CCCC(c2nc3ccccc3[nH]2)C1 (stereo not given),23.4,i,i,i,i,i
CSc1ccc(-c2nc(CSCC(=O)NCCCN3CCOCC3)c(C)o2)cc1,i,i,i,i,nt,i
CCN(CC)S(=O)(=O)c1ccc2oc(Nc3ccc(OC)cc3)nc2c1,i,i,i,i,i,i
Cc1c(NC(=O)CCSCCc2ccccn2)cccc1[N+](=O)[O-],i,i,i,i,i,i
O=C(c1cc2cc(Cl)ccc2[nH]1)N1CCN(C(=O)c2ccco2)CC1,i,i,i,i,i,i
CCOC(=O)c1[nH]c(C)c(C(=O)N2CCN(c3ccc(OC)cc3)CC2)c1C,i,i,i,i,i,i
Cc1cc2c(n1-c1ccc(C(=O)O)cc1)CCCCC2,nt,i,i,i,i,i
N#Cc1ccc(OCC(=O)OCC(=O)Nc2ccc(N3CCOCC3)cc2)cc1,i,i,i,nt,94,i
CC(C)OCCCNS(=O)(=O)c1ccc2c(c1)oc(=O)n2C,i,i,i,i,99,i
COC(=O)Nc1nc2c(C)cccc2s1,i,i,i,i,i,i
O=C(O)CSc1nnc(SCc2cccc3ccccc23)s1,i,i,i,i,98,i
CC(=O)Nc1ccc(C2=NN(C)C(=NCc3ccccc3)SC2)cc1,29.7,i,i,i,99.0,i
c1ccc(C[C@H]2COc3c4ccccc4nn32)cc1,25.5,nt,nt,nt,nt,nt
O=C(c1ccc(Cl)cc1)N1CCN(c2cccc3[nH]ccc23)CC1,i,i,i,i,97.0,i
O=c1c(Cl)c(Cl)cnn1Cc1ccccc1Cl,nt,i,nt,i,95,nt
COc1ccccc1OCC(=O)NCCS(=O)(=O)N1CCN(c2ccc(F)cc2)CC1,i,i,i,i,i,i
CSc1ncccc1C(=O)OCc1ccccc1Cl,i,i,i,i,i,i
Nc1ccc(C(=O)N(CCO)CCO)cc1,i,i,i,i,i,i
COc1ccc(NS(=O)(=O)c2cc(NC(=O)C3=NN(c4ccccc4)C(=O)CC3)ccc2OC)cc1,27,i,i,nt,i,i
CC(C)(C)c1nnc2sc(SCC(=O)N3CCCc4ccccc43)nn2c1=O,i,i,i,i,99,i
Cc1ccc(CNC(=O)/C(C#N)=C\c2ccc(N(C)C)cc2)cc1,nt,i,i,i,98,i
CCc1cccc(OCCN2CCCC2)c1,i,i,i,i,i,i
CCCCc1ccc(C2C(C#N)=C(N)SC(N)=C2C#N)s1,nt,i,i,i,98,i
SMILES,CendR NRP1 mod,Yeast superoxide,A3G deaminase,PfM18AAP inh,ALR inh,APOBEC3A inh
COc1ccc(/C=N/NC(=O)c2ccccc2O)cc1Cn1cc([N+](=O)[O-])cn1,i,i,i,i,i,i
CCCN(C(=O)c1cccc(S(=O)(=O)N2CCN(Cc3ccccc3)CC2)c1)C1CCS(=O)(=O)C1 (stereo not given),i,i,i,nt,i,i
Cc1cc2cc(CNC(=O)c3ccc(S(=O)(=O)N4CCOCC4)cc3)ccc2n1C,27.5,i,i,i,i,i
O=C(C1=C[C@H](c2ccc3c(c2)OCO3)C[C@H](OCc2ccc(CO)cc2)O1)N1CCOCC1,i,i,i,i,i,i
Cn1nccc1C(=O)N1CCN(C23CC4CC(CC(C4)C2)C3)CC1,30.9,i,i,i,i,i
Oc1cccc(CN2CCOCC2)c1O,i,nt,nt,nt,nt,nt
COc1ccc(C)cc1NC(=O)c1ccc2c(SCC(=O)O)c3c(nc2c1)CCCC3,i,i,i,i,i,i
Cc1ccc(Cn2ncc(Cl)c(Cl)c2=O)cc1,i,i,i,i,i,i
CC(Nc1nc2ccccc2n2cnnc12)c1ccccc1 (stereo not given),i,i,i,i,i,i
c1ccc(OCc2nc3ccccc3s2)cc1,i,i,i,i,i,i
Cc1nn(C)c(C)c1NC(=O)c1ccc(S(=O)(=O)N(C)C)cc1,i,i,i,i,i,i
COc1ccc(NC(=O)c2cc(CN3C(=O)c4ccccc4C3=O)ccc2OC)cn1,i,i,i,i,i,i
O=C(NCc1ccc(Cl)cc1)C1CCC(=O)N(C2CC2)C1 (stereo not given),20,i,i,i,i,i
C[c-]1[c-](C)[c-](C)[c-](C)[c-]1C.[Fe].c1cc2nccc(N3CCCC3)[c-]2c1 (stereo not given),i,i,i,nt,93.6,i
COc1cccc(/C=N/NC(=O)Cn2nc(C)c([N+](=O)[O-])c2C)c1O,i,i,i,i,88,i
COC(=O)c1c(NC(=O)CN2CCC3(O)CCCCC3C2c2ccccc2OC)sc(C)c1C (stereo not given),i,i,i,i,i,i
O=C(CSc1nc2ccccc2[nH]1)Nc1cccc(S(=O)(=O)N2CCOCC2)c1,i,i,i,i,nt,i
Cc1cn(CCC(=O)Nc2ccc(N3CCOCC3)cc2)c2ccccc12,i,i,i,i,82,i
Cc1noc(C)c1C(=O)N1CCCC(C(=O)c2cccc(OC(C)C)c2)C1 (stereo not given),i,i,i,i,nt,i
Cc1ccn2c(c1)nc(=O)c1cc(S(=O)(=O)N3CCOCC3)ccc12,20.9,i,i,i,i,i
Cc1ccc(CN2CCN(c3cccc4[nH]ccc34)CC2)cc1,i,i,i,i,99.0,i
CN(C)C(=O)c1c([N+](=O)[O-])ncn1C,i,i,i,i,i,i
Cn1c2c(c(=O)n(C)c1=O)CN(Cc1ccc(F)cc1)CN2,i,i,i,i,i,i
CCN(CC)CCn1c2c(c(SCC(=O)Nc3nc(C)cs3)nc1=O)CCCC2,i,i,i,nt,98,i
COc1cc(OC)cc(C2=Cc3ccc(OC)cc3C(CC(C)=O)N2c2ccc(C#CC3(N)CCCCC3)cc2)c1 (stereo not given),i,nt,nt,nt,nt,nt
SMILES,CendR NRP1 mod,Yeast superoxide,A3G deaminase,PfM18AAP inh,ALR inh,APOBEC3A inh
COc1cc(/C=C/C(=O)OCC(=O)N2CC(=O)Nc3ccccc32)ccc1O,i,i,i,i,96,i
COCCCn1c(C)csc1=Nc1cccnc1,i,i,i,i,i,i
N#CC1=C(N)NC(SCC(=O)Nc2ccccc2)=C(C#N)C12CCCC2,i,i,i,i,95,i
CCOC(=O)c1ccc(NC(=O)CC2OCCN(CC)C2=O)cc1 (stereo not given),i,i,i,i,86,i
COc1ccc(NC2=C(C(C)=O)C(c3ccc(OC)cc3)C(C(C)=O)C(C)(O)C2)cc1 (stereo not given),i,i,i,i,i,i
COc1cc(NC(=O)CCNC(=O)N2CC(=O)Nc3ccccc32)cc(OC)c1OC,i,nt,nt,nt,nt,nt
Cn1ccnc1/C(=N\NC(=O)c1ccc(O)cc1)c1cccc([N+](=O)[O-])c1,i,i,i,i,i,i

# Screening data deposited in PubChem by several laboratories.
